The text below walks through data of the supplement of paper PMC13380429.

Assay [1] has as its system Vero E6 infected with SARS-CoV-2. Description: morphology score (similarity to uninfected cells); higher = more like uninfected cells. The settings on record: 24 h.
Assay [2] shares this test system. Description: SARS-CoV-2 infection rate relative to infected DMSO; higher = more infection, active = 60 or less. The settings on record: 24 h.

Each structure is given as a SMILES string.

`COc1cc(COc2cc(N)c(Cl)cc2C(=O)CCC2CCN(CCNS(C)(=O)=O)CC2)cc(OC)c1` (0.833333 µM): in assay [1], the morphology score stood at 0.265. The SARS-CoV-2 infection rate in assay [2] was 102% (inactive).
Take `Cc1ccc(/C(=C\CN2CCCC2)c2cccc(/C=C/C(=O)O)n2)cc1` [acrivastine] (10 µM): the morphology score in assay [1] was -0.036. In assay [2], the SARS-CoV-2 infection rate is 104% (inactive).
In the case of `O=P(O)(O)C(Cl)(Cl)P(=O)(O)O` [clodronic-acid] (10 µM), in assay [1], the morphology score is -0.00847. For the same compound, in assay [2], the SARS-CoV-2 infection rate is 92% (inactive).
For `O.O=[Si]=O.O=[Si]=O.O=[Si]=O.O=[Si]=O.[O]=[Mg].[O]=[Mg].[O]=[Mg]` (10 µM) the same measures were 0.0643 and 104% (inactive).
The like results for `COc1cc(N2CCC(O)CC2)ccc1Nc1cc(Nc2ccccc2S(=O)(=O)C(C)C)c2cc[nH]c2n1` (0.833333 µM) were, in that order, -0.0202 and 106% (inactive).
The like results for `CCOc1ccccc1OC(c1ccccc1)C1CNCCO1` (stereo not drawn) [reboxetine] (10 µM) were, in that order, -0.0871 and 113% (inactive).
The compound `CCC(C)(C)c1ccc(CC(C)CN2C[C@@H](C)O[C@@H](C)C2)cc1` (stereo partly drawn) [amorolfine] (10 µM) had a morphology score in assay [1] of 0.198. In addition, the SARS-CoV-2 infection rate in assay [2] was 93% (inactive).
In assay [1], `Nc1ccc(O)c(C(=O)O)c1` [mesalazine] (10 µM) returned a morphology score of 0.0799. In addition, the SARS-CoV-2 infection rate in assay [2] is 93.5% (inactive).
The like results for `O=S(=O)(c1ccccc1)N(CC(F)(F)F)c1ccc(C(O)(C(F)(F)F)C(F)(F)F)cc1` (10 µM) were, in that order, 0.0275 and 104% (inactive).
The like results for `CN(C)CCCN1c2ccccc2Sc2ccc(C(F)(F)F)cc21` [triflupromazine] (10 µM) were, in that order, 0.465 and 56% (active).
In assay [1], `CC(C)C[C@@H](N)C1(c2ccc(Cl)cc2)CCC1` (10 µM) had a morphology score of -0.0886. In assay [2], the SARS-CoV-2 infection rate was 116% (inactive).
For `N=C(N)NN=C1C=CC(=NNC(N)=S)C=C1` [ambazone] (10 µM) the same measures were 0.129 and 104% (inactive).
For `Cc1cc(C)c(N(Cc2ccccc2)S(=O)(=O)c2ccc(OCCNC(=O)c3cc4ccccc4o3)cc2)c(C(=O)NO)c1` (0.833333 µM) the same measures were -0.0297 and 96% (inactive).
`Nc1c(Br)cc(Br)cc1CN[C@H]1CC[C@H](O)CC1` [ambroxol] (10 µM) came in with a morphology score in assay [1] of -0.155. The SARS-CoV-2 infection rate in assay [2] was 114% (inactive).
Regarding `O=C(NCc1ccccc1)c1csc(Nc2ccncn2)n1` [thiazovivin] (0.833333 µM), the morphology score in assay [1] stood at 0.654. Moreover, the SARS-CoV-2 infection rate in assay [2] was 99% (inactive).
Take `CC(C)C[C@H](NC(=O)CNC(=O)[C@H](Cc1ccc(O)cc1)NC(=O)[C@H](CO)NC(=O)[C@H](Cc1c[nH]c2ccccc12)NC(=O)[C@H](Cc1cnc[nH]1)NC(=O)[C@@H]1CCC(=O)N1)C(=O)N[C@@H](CCCNC(=N)N)C(=O)N1CCC[C@H]1C(=O)NCC(N)=O` [gonadorelin] (10 µM): the morphology score in assay [1] was -0.182. Further, in assay [2], the SARS-CoV-2 infection rate was 104% (inactive).
Consider `O=C(O)c1ccc2c(c1)C(=O)N(c1cccc(Oc3ccc([N+](=O)[O-])cc3)c1)C2=O` (10 µM), for which, in assay [1], the morphology score was 0.173. In addition, the SARS-CoV-2 infection rate in assay [2] was 99.5% (inactive).
For `O=C1c2ccccc2C(=O)C1c1ccc(Br)cc1` [bromindione] (10 µM) the same measures were 0.204 and 93.5% (inactive).
With `CN(C)CCCC1(c2ccc(F)cc2)OCc2cc(C#N)ccc21` (stereo not drawn) [citalopram] (10 µM), the morphology score in assay [1] is -0.167. In assay [2], the SARS-CoV-2 infection rate was 107% (inactive).
For `COc1cc(C(=O)N2CCC(N3CCN(C)CC3)CC2)ccc1Nc1ncc2c(n1)N(C)c1ccccc1C(=O)N2C` (0.833333 µM) the same measures were 0.0522 and 100% (inactive).
For `Cc1ccc(/C=C2\CNC/C(=C\c3ccc(C)cc3)C2=O)cc1` (0.833333 µM) the same measures were 0.168 and 93% (inactive).
In assay [1], `CN(C)Cc1cccc(N/C(=C2\C(=O)Nc3cc(C(N)=O)ccc32)c2ccccc2)c1` (10 µM) displayed a morphology score of -0.132. In assay [2], the SARS-CoV-2 infection rate is 120% (inactive).
For `O=c1c(-c2ccc(O)cc2)coc2c([C@@H]3O[C@H](CO)[C@@H](O)[C@H](O)[C@H]3O)c(O)ccc12` [kakonein] (10 µM) the same measures were -0.0186 and 103% (inactive).
The like results for `COc1cc(C2Oc3cc([C@H]4Oc5cc(O)cc(O)c5C(=O)[C@@H]4O)ccc3OC2CO)ccc1O` (stereo partly drawn) [silibinin] (10 µM) were, in that order, 0.0273 and 104% (inactive).
For `C/C(=C(\CCOP(=O)(O)O)SC(=O)c1ccccc1)N(C=O)Cc1cnc(C)nc1N` [benfotiamine] (10 µM), the morphology score in assay [1] was -0.0264. Moreover, in assay [2], the SARS-CoV-2 infection rate was 112% (inactive).
For `N=C(N)S/C=C\C(=O)O` (10 µM) the same measures were 0.101 and 108% (inactive).
For `COc1ccc(O)c(C(C)(C)C)c1.COc1ccc(O)cc1C(C)(C)C` [butylated-hydroxyanisole] (10 µM) the same measures were -0.127 and 116% (inactive).
`CO/N=C(\C(=O)N[C@@H]1C(=O)N2C(C(=O)O)=CCS[C@H]12)c1csc(N)n1` [ceftizoxim] (10 µM) showed a morphology score in assay [1] of -0.0509. In assay [2], the SARS-CoV-2 infection rate was 102% (inactive).
The like results for `CNC(=O)Nc1ccc(-c2nc(N3CC4CCC(C3)O4)c3cnn(C4CCC5(CC4)OCCO5)c3n2)cc1` (0.833333 µM) were, in that order, -0.104 and 100% (inactive).
